Measured values from PubChem BioAssay (NCATS).
Inconclusive results are not listed. The source made the active and inactive calls. Unless noted, calls come from the whole dose curve; as a rule, active = well fitted cell-killing curve with a large enough effect; inconclusive = small, poorly fitted or top-dose-only effect, or effect the other way; inactive = flat fitted curve, though single readings scatter.

Assays:
[1] = qHTS assay for cell viability of HEK293 cells (AID 743288); conditions: ATP luminescence (CellTiter-Glo), 18 h; max response: stronger effect = lower value; note: % is set by controls: 0 for no effect and ±100 for the full control effect; nearly all actives have a fitted effect of over 50% in size
Outline: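 HEK293, 18 h, 37 C, ATP luminescence. Cells at 2,000/well were allowed at least 5 h to settle before dosing; CellTiter-Glo developed 30 min at RT.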

[2] = qHTS assay for cell viability of the p53RE-bla HCT-116 cell line (AID 743292); note: % is set by controls: 0 for no effect and ±100 for the full control effect; nearly all actives have a fitted effect of over 55% in size
Outline: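 After plating at 4,000 cells per well and a 5 h rest at 37 C, HCT-116 cells carrying p53RE-bla received test chemicals in DMSO. Sixteen hours later at 37 C, CellTiter-Glo was added and luminescence recorded following 30 min at room temperature.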

[3] = qHTS assay for small molecule activators of the human pregnane X receptor (PXR) signaling pathway (AID 720659; call rule not given here; note: 0% is about no effect)

N[C@@H](Cc1ccccc1)C(=O)O
inactive: max response [1] 2.21% | Potency [2] | outcome [3]
